Laboratory results as given in PubChem BioAssay (NCATS).
Results filed as inconclusive are left out. A call without a number means that no potency is given here. Activity calls are given as the source filed them. The call rests on the fitted dose curve; in most records, active means well fitted inhibition curve with a large enough effect; inconclusive means small, poorly fitted or top-dose-only effect; inactive means flat fitted curve, though single readings scatter.

target: Calcium and integrin-binding protein 1 (Homo sapiens) (UniProt Q99828); experiment: Primary qHTS for Identification of Calcium Integrin Binding Protein 1 (CIB1) Competitor (AID 1508620); conditions: CIB1-GST / FITC-alphaIIb peptide fluorescence polarization; series mostly up to 114 µM;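 further: GST tagged CIB1 binding a fluorescein labelled alphaIIb integrin peptide tracer; top concentration of the series differs between compounds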
Sequence (Q99828 whole entry, looked up): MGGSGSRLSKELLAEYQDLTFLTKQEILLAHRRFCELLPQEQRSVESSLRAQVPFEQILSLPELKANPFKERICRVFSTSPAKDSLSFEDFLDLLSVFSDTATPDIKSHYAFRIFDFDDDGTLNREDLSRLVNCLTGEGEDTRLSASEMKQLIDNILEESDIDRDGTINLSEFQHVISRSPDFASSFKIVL
Procedure, shortened: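 CIB1-GST (1 uM final) and compound incubated 15 min at room temperature before adding FITC-alphaIIb peptide tracer (100 nM final). Competition for binding read by fluorescence polarization (ex 480, em 540) after another 15 min at room temperature.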

SMILES	Potency
CC(=O)NCc1cc(Cl)c2cccnc2c1O	inactive
NC(=O)C1CCN(c2nccc(-c3ccc(Br)cc3)n2)CC1	inactive
O=C(Nc1ccc(-c2nc3ccccc3[nH]2)cc1)c1ccc(Oc2ccccc2)cc1	inactive
Cc1nnc(-c2cnn(C)c2N)n1CCCc1cccnc1	inactive
O=C(Nc1ccc(Cl)c(C(F)(F)F)c1)Nc1nnc(-c2cccnc2)s1	inactive
Cc1cnc(-c2ccccc2C(C)C)nc1NCc1cccnc1	inactive
CN1CCOc2ccc(S(=O)(=O)N3CCN(S(=O)(=O)c4c(F)cccc4F)CC3)cc21	inactive
Cc1cc(C)nc(NC(=S)N2CCN(c3ccc(Cl)cc3S(C)(=O)=O)CC2)c1	inactive
Cn1nnnc1Sc1ncnc2scc(-c3cc4ccccc4o3)c12	inactive
Cc1cc(N[S+](=O)([O-])c2ccc(NC(=O)Cc3ccc(F)c(C(F)(F)F)c3)cc2)no1	inactive
COc1ccc(C(=O)Oc2ccc(-c3nc4ccccc4[nH]3)cc2)cc1OC	inactive
COc1cccc(C2c3c(ncn(-c4ccc(C)cc4)c3=N)Oc3ccc4ccccc4c32)c1 (configuration not stated)	inactive
COc1cccc(C2=Nn3c(nnc3-c3ccccc3O)SC2)c1	inactive
O=C(O)c1ccc(CSc2nnc(-c3cccc([S+](=O)([O-])N4CCCC4)c3)n2-c2ccccc2)cc1	inactive
Cc1sc(NC(=O)Cc2ccc3c(c2)OCO3)nc1-c1ccc2c(c1)CCN2C(=O)c1ccccc1Cl	inactive
CN(C)CCCNc1ncnc2ccc(-c3ccc4c(c3)OCO4)cc12	inactive
CC(=O)Nc1sc2c(c1-c1cc3ccccc3o1)CCNC2	inactive
